Our source for the inhibition values is PubChem BioAssay AID624330 (Southern Research Specialized Biocontainment Screening …, 2012).

By inhibition is commonly meant the drop in the measured response relative to a control, in per cent.

SMILES strings stand for the structures. The campaign covered roughly 340,000 compounds. About 2,100 (0.62%) were called active. Only a sample is shown. Results with a measured potency or affinity are listed apart. A number with no mark means an inactive call.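 The calls were made as follows: active = first-screen hits whose inhibition reached a set limit at any dose in the follow-up dose series; inconclusive = inhibition above the set first-screen limit but never retested; inactive = the rest.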

Rac GTPase-activating protein 1 (Homo sapiens), sequence (Q9H0H5 whole entry, looked up): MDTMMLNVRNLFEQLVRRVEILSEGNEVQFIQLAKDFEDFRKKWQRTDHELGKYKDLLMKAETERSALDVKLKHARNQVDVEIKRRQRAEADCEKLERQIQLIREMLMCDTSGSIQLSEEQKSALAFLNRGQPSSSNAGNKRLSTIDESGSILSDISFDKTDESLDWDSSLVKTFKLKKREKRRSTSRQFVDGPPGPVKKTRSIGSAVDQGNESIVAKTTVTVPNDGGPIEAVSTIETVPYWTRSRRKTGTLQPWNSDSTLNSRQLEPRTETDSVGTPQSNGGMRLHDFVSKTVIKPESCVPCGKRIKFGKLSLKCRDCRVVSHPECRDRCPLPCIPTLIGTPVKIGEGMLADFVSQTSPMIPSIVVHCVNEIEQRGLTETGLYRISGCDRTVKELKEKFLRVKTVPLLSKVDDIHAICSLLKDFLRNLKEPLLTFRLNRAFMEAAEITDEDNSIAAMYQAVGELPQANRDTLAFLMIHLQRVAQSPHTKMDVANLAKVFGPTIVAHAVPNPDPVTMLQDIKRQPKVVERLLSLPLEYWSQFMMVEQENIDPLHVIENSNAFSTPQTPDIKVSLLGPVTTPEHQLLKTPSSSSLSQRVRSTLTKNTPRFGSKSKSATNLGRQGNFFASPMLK

The assay concerns the target Rac GTPase-activating protein 1 (Homo sapiens) (UniProt Q9H0H5). Put plainly: MgcRacGAP GTPase-activating activity inhibitors, confirmation, biochemical, ADP Hunter fluorescence, primary and confirmatory (AID 624330).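 Also: fluorescence reports GDP produced by GAP-driven GTP hydrolysis.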 As to conditions: MgcRacGAP-stimulated Rac1 GTP hydrolysis, at 30 µM, active compounds read high, GST-tagged Rac1 F28L mutant substrate.
Consider `CCc1ccc(/C([O-])=C(/C(=S)NCCN2CCOCC2)[n+]2ccccc2)cc1`, for which the inhibition is -2.62%. The value for `CC[C@]12c3[nH]c4ccc(Cl)cc4c3CCN1C(=O)[C@@H](CC(=O)NCc1ccco1)C[C@@H]2C(=O)N1CCN(C(=O)C2CC2)CC1` was 9.23%; that for `CC12CCC(=O)N1C(C(=O)N1CCN(S(=O)(=O)c3ccccc3F)CC1)CS2` (centres undefined) was 2.86%. The result for `CCOC(=O)c1ccc2c(c1)nc(-c1ccc(F)cc1)c1nccn12` reads 0.78%. For the molecule `COc1ccc(CN2CCOCCOCCOCCOCCOCC2)cc1`, the inhibition was 12.1%. For the molecule `CCC(=O)Nc1cccc(NC(=O)CN2CCN(c3ccccc3OC)CC2)c1`, the inhibition is 9.77%. Regarding `Cc1ccc(C2(C)NC(=O)N(CC(=O)N(c3ccccc3)C3CCS(=O)(=O)C3)C2=O)cc1` (centres undefined), the inhibition is -6.22%. Turning to `CCN(CC)S(=O)(=O)c1cccc(C(=O)NN2Cc3ccccc3C2=N)c1`, the inhibition was -4.56%. The value for `C=CCn1c(SCC(=O)Nc2ccc3c(c2)OCO3)nnc1-c1ccccc1` was 6.23%; that for `CCn1c(SCC(=O)Nc2ccc(C)cc2)nnc1-c1ccc(O)cc1` was 5.22%. With `C=CCn1c(SCC(=O)NNC(=O)Nc2ccc(C)cc2)nnc1-c1ccccc1`, the inhibition is 1.01%. Take `CCn1c(SCC(=O)Nc2cc(C)on2)nnc1-c1cccc(C)c1`: the inhibition was 7.99%. For the molecule `Cc1csc(=O)n1CCC(=O)OCC(=O)Nc1ccc(Cl)cn1`, the inhibition was 4.45%. The value for `CCOc1ccc(S(=O)(=O)N/N=C(\C)C2CCCCC2)cc1` was 3.81%; that for `CCCCOc1ccc(/C=N/NC(=O)c2csc(C)c2C)cc1` was 16.6%. `COc1cccc(-n2nnc3c(=O)n(CC(=O)N4CCC(C)CC4)cnc32)c1`: the inhibition was 11.4%.

As for `CCOc1ncccc1C(=O)OCC(=O)NCc1ccccc1`, the inhibition was 5.95%. For the molecule `O=C(CN1CCN(C2CCCCC2)CC1)Nc1cccc2ccccc12`, the inhibition was 15.3%.

For `O=C(CN1CCCCC1)Nc1ccccc1-c1ccccc1`, the inhibition was 6.84%. Take `Cc1cc(C)cc(OCC(=O)N2CCN(c3ncccn3)CC2)c1`: the inhibition was 1.56%. For `COc1ccc(CC(=O)Oc2cc(C)ccc2C)cc1`, the inhibition is 4.1%. Regarding `COc1ccc(N(C(=O)COc2cccc(C)c2)S(=O)(=O)c2ccc(C)cc2)cc1`, the inhibition is 7.24%. Regarding `Cc1cccc(OCC(=O)Oc2ccc(Cl)cc2)c1`, the inhibition is 14.7%. On to `Cc1ccc(OC(=O)COc2ccccc2C)cc1`, for which the inhibition was 9.41%. As to `COc1ccc(OC(=O)COc2ccc(Cl)cc2)cc1`, the inhibition is 10.7%. For the molecule `Cc1ccc(OCC(=O)Oc2ccc(C(C)C)cc2)cc1`, the inhibition is 15.2%. For the molecule `Cc1ccc(C(=O)C[n+]2ccc(-c3nnc4n3CCC4)cc2)cc1`, the inhibition was -12.9%.

Regarding `CN(C(=O)CSc1nnc(-c2ccccc2F)n1N)C1CCCCC1`, the inhibition was 4.13%. With `Cc1noc(C)c1NC(=O)NCCN1CCN(Cc2ccccc2)CC1`, the inhibition was 11.3%. Consider `CCOc1ccc2[nH]c(=O)c(CN(CCN3CCCC3)C(=S)Nc3ccccc3OC)cc2c1`, for which the inhibition is 3.77%.

As to `C=CCc1ccccc1OCC(=O)N/N=C/c1ccc(OC(C)=O)cc1OC(C)=O`, the inhibition was -0.28%. The result for `C1=CC2=NC34CCCCC3CC3=C(CCCC3)N4C2=CC1=NC1CCCCC1` (centres undefined) reads 11.1%; that for `CCOc1ccc(NC(=O)NC2CCCc3ccccc32)cc1` (centres undefined), 13.3%; that for `COc1ccc(CNC2CCCc3ccccc32)cc1OC` (centres undefined), 6.79%. Regarding `CCOc1ccc(N=Nc2ccc(O)c3ncccc23)cc1`, the inhibition is 5.89%. The result for `CCOc1ccc2[nH]c3ncccc3c(=O)c2c1` reads 3.15%; that for `COc1ccc(/C=N/NC(=O)c2cc(C)oc2C)cc1OCc1ccccc1`, 11.1%. With `COc1ccc(/C=N/NC(=O)c2ccoc2C)cc1OC`, the inhibition was 6.81%. As to `COc1cc(/C=N/NC(=O)c2cc(C)oc2C)cc(OC)c1OC`, the inhibition is -1.5%. Take `COc1cc(/C=N/NC(=O)c2cc(C)oc2C)ccc1OCc1ccccc1`: the inhibition is 5.24%.

For `COc1ccc(/C=N/NC(=O)c2cc(C)oc2C)cc1OC`, the inhibition is 3.85%. In the case of `COc1cc(/C=N/NC(=O)c2ccoc2C)cc(OC)c1O`, the inhibition is 21.6%.

As for `Cc1ccc(S(=O)(=O)N2CCN(C(=O)c3ccco3)CC2)c(C)c1`, the inhibition is 6.61%. As for `CC(=O)Nc1ccc(S(=O)(=O)N2CCCC3CCCCC32)cc1` (centres undefined), the inhibition is 2.55%. As for `COCCCNC(=O)CC1C[C@H](C(=O)N2CCOCC2)[C@@]2(CCC3CCCC3)c3[nH]c4ccc(OC)cc4c3CCN2C1=O` (some centres undefined), the inhibition is 3.79%.

`O=C(NC1CCN(Cc2ccc(Cl)cc2Cl)CC1)c1ccccc1`: the inhibition is 5.03%.

Take `Cn1c(C(=O)N2CCCC(Nc3ccc(F)cc3)C2)cc2ccccc21` (centres undefined): the inhibition was -8.53%. With `O=C(O)c1cccc(S(=O)(=O)Nc2ccccc2C(=O)NCCc2ccccc2)c1`, the inhibition was 4.14%. The result for `COc1cccc(CNCc2ccc3c(c2)OCO3)c1` reads 31.8%; that for `COc1cc(C(=O)NCCc2ccc3c(c2)OCO3)cc(OC)c1OC`, -4.93%; that for `COc1cc(CC(=O)NCc2ccc3c(c2)OCO3)cc(OC)c1OC`, 4.17%. Take `Fc1cccc(CNCc2ccc3c(c2)OCO3)c1`: the inhibition was 3.78%. The value for `CC1(C)CC(=O)C=C(c2cccc(OC(=O)c3ccc(-c4ccccc4)cc3)c2)C1=O` was 11.9%; that for `CCOc1ccc(NC(=O)CN2CCN(c3ccc(F)cc3)CC2)cc1S(=O)(=O)N1CCCC1` was 10.6%; that for `CN(CC(O)COc1ccc(S(=O)(=O)N2CCOCC2)cc1)C1CCCCC1` (centres undefined) was 10.6%.

Take `O=C(CSc1nnnn1Cc1ccccc1)Nc1cccc(F)c1`: the inhibition is 8.78%.

`Nc1ccc(C(=O)C(=O)c2ccc(N)cc2)cc1`: the inhibition was 6.66%. Turning to `N=C(N)c1ccc(N)cc1`, the inhibition is 10.7%.

Take `CC(NC(=O)COc1cccc(Br)c1)C(=O)O` (centres undefined): the inhibition is 3.37%. As for `CCc1sc(C(=O)Nc2ccc(N3CCOCC3)cc2)cc1C`, the inhibition was 9.93%.

As for `CN1C(=S)SC(N(O)C=C2C=CC(=O)C=C2)C1(C)C` (centres undefined), the inhibition is 24.5%. As to `CCOC(=O)/C(C#N)=C\C=C1C=CN(C)C=C1`, the inhibition was 10.4%.

Consider `COc1ccc(C(CNC(=O)c2ccc(NS(=O)(=O)c3ccc4c(c3)OCCO4)cc2)N(C)C)cc1` (centres undefined), for which the inhibition was -0.2%. For the molecule `CCC(C)(c1ccc(C=O)s1)c1ccc(C=O)s1`, the inhibition was 6.23%.

With `Cc1ccc2c(CC(=O)NNC(=O)c3ccccc3)coc2c1`, the inhibition was 6.09%. On to `Cc1ccc2c(CC(=O)NNC(=O)c3ccccc3O)coc2c1`, for which the inhibition was -8.73%. The result for `Cc1ccc2c(CC(=O)NCc3cccs3)coc2c1` reads 3.76%. For `COc1ccc2c(CC(=O)NNC(=O)c3cccs3)coc2c1`, the inhibition was 5.91%.

In the case of `CN(C)CC1(c2ccccc2)CCCC1`, the inhibition was -6.5%. For the molecule `CC1CCCCN1C(=S)Nc1ccc(OC(F)F)cc1` (centres undefined), the inhibition is 2.05%. Regarding `O=c1[nH]c2ccccc2cc1CN(Cc1ccco1)S(=O)(=O)c1ccccc1`, the inhibition is 5.99%. Regarding `CC(C)(C)NC(=O)C(c1ccc(-c2ccccc2)cc1)N(C[C@H]1CC[C@@H]([C@@H]2CC[C@H](CO)O2)O1)C(=O)c1ccccc1F` (some centres undefined), the inhibition is 3.69%. For the molecule `O=C(O)Cn1nc(-c2ccccc2)ccc1=O`, the inhibition is -3.67%.

Turning to `CCN(CC)CCOC(=O)c1ccc(N/C=C(/C#N)c2nc(-c3cc4ccccc4oc3=O)cs2)cc1`, the inhibition was 26.6%.

Turning to `COc1ccc(-c2csc(/C(C#N)=C/Nc3ccc4c(c3)OCCO4)n2)cc1`, the inhibition was 2.83%. `CCN(CC)CCOC(=O)c1ccc(N/C=C(/C#N)c2nc(-c3ccc(OC)cc3)cs2)cc1`: the inhibition is 10.3%. Consider `Cc1ccc(-c2csc(/C(C#N)=C/Nc3ccc4c(c3)OCCO4)n2)cc1`, for which the inhibition was 16.1%. As for `c1ccc(-c2ncc(CSc3nncn3-c3ccccc3)s2)cc1`, the inhibition is 1.96%. In the case of `Cn1cc(SCC(=O)Nc2ccc3c(c2)OCO3)c2ccccc21`, the inhibition was 5.29%. As to `O=C(NCc1ccccc1Cl)c1ccccc1CCc1ccccc1`, the inhibition was 6.88%. `CCc1ccc(NC(=O)C2=CC=CN3CCS(=O)(=O)N=C23)cc1`: the inhibition is 7.78%. Turning to `Cc1ccc(NC(=O)C2=CC=CN3CCS(=O)(=O)N=C23)cc1`, the inhibition was 2.18%. For `CN(C)C(=O)CCc1nc2sc3c(c2c(=O)[nH]1)CCCC3`, the inhibition is 18%.

On to `NC(=O)Cn1cc(/C=N\NS(=O)(=O)c2ccc(Cl)cc2)c2ccccc21`, for which the inhibition was 20%. Consider `COC(=O)c1ccc(NC(=S)N2CCN(Cc3ccc(Cl)cc3)CC2)cc1`, for which the inhibition is -0.55%.

In the case of `O=C1NC(=S)S/C1=C\c1coc2ccc(O)cc2c1=O`, the inhibition is 7.3%.

As to `O=C1NN(c2ccccc2)C(=O)/C1=C\c1coc2ccc(O)cc2c1=O`, the inhibition is 23.8%. As for `CN1C(=O)/C(=C/c2coc3ccc(O)cc3c2=O)SC1=S`, the inhibition is 11.2%. Regarding `CSC1=NSC2=NC(=O)/C(=C/c3coc4ccc(O)cc4c3=O)C(=N)N12`, the inhibition is 14.1%.

On to `COc1ccc(CCNC(=O)c2cccc(S(=O)(=O)N3CCCCC3)c2)cc1`, for which the inhibition is 8.12%. `C[C@H]1CN([C@@H](C)CO)C(=O)c2cccc(NC(=O)Nc3ccc(F)cc3)c2O[C@@H]1CN(C)Cc1ccc(C(=O)O)cc1`: the inhibition was 2.98%.

With `O=C(NCc1ccccn1)C1Nc2ccc(C(F)(F)F)cc2C2C=CCC12` (centres undefined), the inhibition is 24.7%. On to `O=c1cc(CNc2cc(Cl)ccc2Cl)nc2sccn12`, for which the inhibition is 2.5%.

As for `CCN(CC)C(=O)C(Sc1nnnn1-c1ccc(O)cc1)c1ccccc1` (centres undefined), the inhibition was 3.92%.
